{"source": "PubChem BioAssay (NCATS)", "note": "Results filed as inconclusive are left out. Active and inactive are the calls of the source. Calls come from the whole dose curve; as a rule, active = well fitted cell-killing curve with a large enough effect; inconclusive = small, poorly fitted or top-dose-only effect, or effect the other way; inactive = no such curve, though single readings can be large or run the other way. Residues, ends and D or L forms follow the SMILES beside them. *: point of attachment. Cbz = O=C(OCc1ccccc1)*"}
{"assay": "Quantitative High-Throughput drug screen in 47 multiple myeloma cell lines against the NCATS MIPE library collection: MOLP8_DSMZ cell viability assay (AID 1918977); note: nearly all actives have a fitted effect of over 45% in size; note: potency is the fitted concentration of half-maximal effect", "conditions": "MOLP8 myeloma viability, CellTiter-Glo ATP luminescence, 48 h; series mostly up to 45.8 µM", "excerpt": "PI: Beverly A. Mock Ph.D.\nLaboratory of Cancer Biology and Genetics,\nCenter for Cancer Research, National Cancer Institute,\nNational Institute of Health, Bethesda, Maryland\nDrug resistance and disease progression are common in multiple myeloma (MM) patients, underscoring the need for new therapeutic combinations. […] We hypothesized that effective combinations would reduce MYC expression and enhance p16 activity. […] These preclinical data identify potentially useful drug combinations for evaluation in drug-resistant MM and reveal potential mechanisms of combined drug sensitivity.\nDescribed herein is the primary MIPE qHTS used to cherrypick compounds. Validated compounds were then further tested for potential synergistic activiy.\n[1] Peat TJ, Gaikwad SM, Dubois W, Gyabaah-Kessie N, Zhang S, Gorjifard S, Phyo Z, Andres M, Hughitt VK, Simpson RM, Miller MA, Girvin AT, Taylor A, Williams D, D'Antonio N, Zhang Y, Rajagopalan A, Flietner E, Wilson K, Zhang X, Shinn P, Klumpp-Thomas C, McKnight C, Itkin Z, Chen L, Kazandijian D, Zhang J, Michalowski AM, Simmons JK, Keats J, Thomas CJ, Mock BA. Drug combinations identified by high-throughput screening promote cell cycle transition and upregulate Smad pathways in myeloma. Cancer Lett. 2023 Aug 1;568:216284. doi: 10.1016/j.canlet.2023.216284. Epub 2023 Jun 24. PMID: 37356470; PMCID: PMC10408729.\nSEQUENCE No. (e.g., 1, 2, 3, etc.); […] (e.g., Cells, Incubation, Reagent, etc.); VALUE and DESCRIPTION.\n1; Cells; 5 uL; white, solid bottom 1536-well Greiner assay plate.\n2; Compounds; 23 nL; Kalypsis pin tool (Wako USA) equipped with a 1536-well pin head to transfer to the assay plates.\n3; Incubation; 48 hours; 37C incubation.\n4; Reagent;5uL; CellTiter Glo (Promega).\n5; Detector; 425V; Luminescence; Viewlux PerkinElmer.\nNOTES (numbers refer to Sequence numbers above)\n1. The cell-based screening methods employed in this study were like those previously published. Briefly, the corresponding myeloma cell lines were screened in 1,536-well plates with 500 cells, 5-uL per well for inhibition of cell viability (assessed by measuring ATP levels with CellTiterGlo).\n2. NCATS MIPE 4.0 library of approved and investigational drugs were added using the Kalypsis pin tool. Wells treated with DMSO only for 100% viability and media only for 0% viability were used as controls.\n3. The assay plates were covered and incubated for 48 hours in a 37C, 5% CO2 incubator with controlled humidity.\n4. After 48 hours, CellTilter-GloTM luminescent substrate mix (Promega) reagent was added to the assay plate and plates we incubated for 5 min at room temperature.\n5. Signal was measured as median relative luminescence units on a ViewLux (PerkinElmer) multiplate reader.\n[1] Heske CM, Davis MI, Baumgart JT, Wilson K, Gormally MV, Chen L, Zhang X, Ceribelli M, Duveau DY, Guha R, Ferrer M, Arnaldez FI, Ji J, Tran HL, Zhang Y, Mendoza A, Helman LJ, Thomas CJ. Matrix Screen Identifies Synergistic Combination of PARP Inhibitors and Nicotinamide Phosphoribosyltransferase (NAMPT) Inhibitors in Ewing Sarcoma. Clin Cancer Res. 2017 Dec 1;23(23):7301-7311. doi: 10.1158/1078-0432.CCR-17-1121. Epub 2017 Sep 12. PMID: 28899971; PMCID: PMC6636827."}
{"smiles": "CC(=O)O[C@H]1C[C@@H]2CC[C@H]3[C@H]4C[C@H]([N+]5(C)CCCCC5)[C@@H](OC(C)=O)[C@@]4(C)CC[C@@H]3[C@@]2(C)C[C@H]1[N+]1(C)CCCCC1", "Potency": "inactive"}
{"smiles": "Cn1cnc2c(F)c(Nc3ccc(Br)cc3F)c(C(=O)NOCCO)cc21", "Potency": "inactive"}
{"smiles": "C[C@H](NC(=O)C(C#N)=Cc1cccc(Br)n1)c1ccccc1", "Potency": "2.35 µM (active)"}
{"smiles": "CC(C)C[C@@H](C=O)NC(=O)[C@H](CC(C)C)NC(=O)[C@H](CC(C)C)NC(=O)OCc1ccccc1", "note": "(Cbz-Leu-Leu-Leu-aldehyde)", "Potency": "0.469 µM (active)"}
{"smiles": "CC[C@@]1([C@@H]2O[C@@H]([C@H]3O[C@@](O)(CO)[C@H](C)C[C@H]3C)C[C@H]2C)CC[C@H]([C@]2(C)CC[C@]3(C[C@H](O)[C@@H](C)[C@@H]([C@@H](C)[C@@H](OC)[C@H](C)C(=O)O)O3)O2)O1", "Potency": "0.204 µM (active)"}
{"smiles": "CC(C)N(CC[C@H](c1ccccc1)c1cc(CO)ccc1O)C(C)C", "Potency": "inactive"}
{"smiles": "CC(C)C[C@H](NC(=O)[C@@H](NC(=O)c1cccc(-c2ccccc2)n1)[C@@H](C)O)B(O)O", "Potency": "0.0296 µM (active)"}
{"smiles": "COc1cc([C@@H]2c3cc4c(cc3[C@H](O)[C@H]3COC(=O)[C@@H]23)OCO4)cc(OC)c1OC", "Potency": "0.469 µM (active)"}
{"smiles": "CCc1c(O)cc(O)c(C(=O)c2ccc(OCCN3CCOCC3)c(OC)c2)c1CC(=O)N(CCOC)CCOC", "Potency": "0.662 µM (active)"}
{"smiles": "Cn1cc(C[C@@H](N)C(=O)O)c2ccccc21", "Potency": "0.115 µM (active)"}
{"smiles": "N#Cc1ccc(COC[C@H]2O[C@@H](n3c(NCc4ccc(Cl)c(Cl)c4)nc4c(N)ncnc43)[C@@H](O)[C@@H]2O)cc1", "Potency": "16.6 µM (active)"}
{"smiles": "COc1cccc2c1C(=O)c1c(O)c3c(c(O)c1C2=O)C[C@@](O)(C(=O)CO)C[C@@H]3O[C@H]1C[C@H](N)[C@H](OC2CCCCO2)[C@H](C)O1", "note": "(stereo not given in full)", "Potency": "1.18 µM (active)"}
{"smiles": "CCC(C(=O)O)C1CCC(C)C(C(C)C(O)C(C)C(=O)C(CC)C2OC3(C=CC(O)[C@@]4(CC[C@](C)(C5CC[C@@](O)(CC)C(C)O5)O4)O3)C(C)CC2C)O1", "note": "(stereo not given in full)", "Potency": "0.743 µM (active)"}
{"smiles": "CON=C(C(=O)N[C@@H]1C(=O)N2C(C(=O)O)=C(Cn3ccc(=N)n3CCO)CS[C@H]12)c1csc(N)n1", "Potency": "inactive"}
{"smiles": "NC(=O)c1ncn([C@@H]2O[C@H](CO)[C@@H](O)[C@@H]2O)c1O", "Potency": "inactive"}
{"smiles": "C[C@H](CCC(=O)O)[C@H]1CC[C@H]2[C@@H]3[C@H](O)C[C@@H]4C[C@H](O)CC[C@]4(C)[C@@H]3CC[C@]12C", "Potency": "inactive"}
{"smiles": "COc1ccc2c(c1OC)C(=O)OC2[C@H]1c2c(cc3c(c2OC)OCO3)CCN1C", "note": "(stereo not given in full)", "Potency": "6.62 µM (active)"}
{"smiles": "CN(CC(=O)N(Cc1ccc(C2CCCCC2)cc1)c1ccc(C(=O)O)c(O)c1)S(=O)(=O)c1c(F)c(F)c(F)c(F)c1F", "Potency": "18.7 µM (active)"}
{"smiles": "CS[C@H]1SC[C@@H]2C(=O)N(C)[C@H](C(C)C)C(=O)OC[C@H](NC(=O)c3cnc4ccccc4n3)C(=O)N[C@H](C)C(=O)N(C)[C@@H]1C(=O)N(C)[C@H](C(C)C)C(=O)OC[C@H](NC(=O)c1cnc3ccccc3n1)C(=O)N[C@H](C)C(=O)N2C", "Potency": "0.0047 µM (active)"}
{"smiles": "CCN(CC)Cc1ccc2cc(COC(=O)Nc3ccc(C(=O)NO)cc3)ccc2c1", "Potency": "0.372 µM (active)"}
{"smiles": "CC(Oc1ccc(O)cc1)(P(=O)(O)O)P(=O)(O)O", "Potency": "inactive"}
{"smiles": "O=C(C=Cc1ccc(CN(CCO)CCc2c[nH]c3ccccc23)cc1)NO", "Potency": "0.0833 µM (active)"}
{"smiles": "CN1[C@H]2CC(OC(=O)[C@@H](CO)c3ccccc3)C[C@H]1[C@H]1O[C@H]12", "note": "(stereo not given in full)", "Potency": "inactive"}
{"smiles": "CC(=O)N1CCN(c2ccc(OCc3nn(C)c(C)c3-c3cccc4c(CCCOc5cccc6ccccc56)c(C(=O)O)n(Cc5cccnc5)c34)cc2)CC1", "Potency": "16.6 µM (active)"}
{"smiles": "C[C@@H]1C(=O)O[C@H]2CC34[C@H]5C[C@@H](C(C)(C)C)C36[C@H](OC(=O)[C@@H]6O)O[C@@]4(C(=O)O5)[C@]21O", "note": "(stereo not given in full)", "Potency": "inactive"}
{"smiles": "C=CCNC1=C2C[C@@H](C)C[C@H](OC)[C@@H](O)[C@@H](C)C=C(C)[C@H](OC(N)=O)[C@@H](OC)C=CC=C(C)C(=O)NC(=CC1=O)C2=O", "Potency": "0.264 µM (active)"}
{"smiles": "COc1cc2ncnc(Nc3cccc(Br)c3)c2cc1OC", "Potency": "20.9 µM (active)"}
{"smiles": "COc1cc(C)c(Sc2cnc(NC(=O)c3ccc(CNC(C)C(C)(C)C)cc3)s2)cc1C(=O)N1CCN(C(C)=O)CC1", "note": "(stereo not given)", "Potency": "8.33 µM (active)"}
{"smiles": "COc1cc(C=CC(=O)CC(=O)C=Cc2ccc(O)c(OC)c2)ccc1O", "Potency": "9.59 µM (active)"}
{"smiles": "Nc1ccc(C(=O)Nc2cccc(-c3nc(N4CCOCC4)c4oc5ncccc5c4n3)c2)cn1", "Potency": "20.9 µM (active)"}
{"smiles": "C=C(C)[C@@H]1CC[C@]2(C)CC[C@]3(C)[C@H](CC[C@@H]4[C@@]5(C)CC[C@H](O)C(C)(C)[C@H]5CC[C@]43C)[C@@H]12", "Potency": "inactive"}
{"smiles": "CCc1cnn2c(NCc3ccc[n+]([O-])c3)cc(N3CCCC[C@@H]3CCO)nc12", "Potency": "0.0118 µM (active)"}
{"smiles": "Cc1cnc(Nc2ccc(N3CCN(C)CC3)cc2)nc1Nc1cccc(S(=O)(=O)NC(C)(C)C)c1", "Potency": "2.09 µM (active)"}
{"smiles": "c1ccc(CNc2nc(NCc3ccccc3)c3ccccc3n2)cc1", "Potency": "18.7 µM (active)"}
{"smiles": "c1ccc2c(Oc3nc(Nc4ccc(N5CCOCC5)cc4)c4ncn(C5CCCCC5)c4n3)cccc2c1", "Potency": "inactive"}
{"smiles": "CN(C)c1ccc2cc(C(=O)N[C@@H](CCCN=C(N)CCl)C(=O)NCc3ccccc3)ccc2c1", "Potency": "9.35 µM (active)"}
{"smiles": "O=c1ccn([C@@H]2O[C@H](CO)[C@H](O)[C@@H]2F)c(=O)[nH]1", "Potency": "inactive"}
{"smiles": "O=C(c1ccc(F)cc1)N1CCC[C@H](c2nc(-c3ccc(F)cc3)no2)C1", "Potency": "inactive"}
{"smiles": "CCCCC(=O)O[C@]1(C(=O)CO)[C@@H](C)C[C@H]2[C@@H]3CCC4=CC(=O)C=C[C@]4(C)[C@@]3(F)[C@@H](O)C[C@@]21C", "Potency": "0.526 µM (active)"}
{"smiles": "CCC[C@H]1C[C@H](C(=O)N[C@@H]([C@@H]2O[C@@H](SC)[C@@H](O)[C@@H](O)[C@@H]2O)[C@H](C)Cl)N(C)C1", "Potency": "inactive"}
